Bioassay records deposited in PubChem BioAssay by National Center for Advancing Translational Sciences (NCATS).
In the library only some 10% were active in any assay of this set; here they are far more common.
GLS inh = qHTS for Inhibitors of Glutaminase (GLS); AID 624170, 2012; 410,000 compounds, 0.21% hits; GLS enzymatic activity, qHTS titration; Potency, µM (top dose mostly 45.5 µM), actives largely listed as inhibitors
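hKGA; 45 mM KH2PO4 pH 8.2 + 0.02% Tween-20; cpd via pin tool; 1 mM Gln soln; GluOx/HRP/Amplex Red; RT 30 min; fluor. t0 & final.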
BAZ2B inh = qHTS Assay for Inhibitors of BAZ2B | Potency, µM (titrated, usually from 114 µM), hits mostly inhibitors | AID 504333, 2011 | 360,000 compounds, 4.4% hits | AlphaScreen BAZ2B-H3K14Ac peptide displacement | Bromodomain adjacent to zinc finger domain protein 2B (Homo sapiens), Q9UIF8; note: nearly all actives have a fitted effect of over 60% in size
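AlphaScreen luminescence quantifies BAZ2B engagement of H3K14Ac peptide; the protein and biotinylated peptide are both at 50 nM final, buffer PBS pH 7.4 with 0.01% Tween-20, all steps at room temperature.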
JMJD2A Tudor inh = qHTS Assay for Inhibitors of JMJD2A-Tudor Domain. Lysine-specific demethylase 4A (Homo sapiens), O75164. AlphaScreen JMJD2A-Tudor / H3K4me3 peptide binding. Potency, µM (highest dose often 114 µM), actives largely listed as inhibitors. AID 504339, 2011. 390,000 compounds, 4.4% hits; note: nearly all actives have a fitted effect of over 50% in size
L3MBTL1 block = qHTS Assay for the Inhibitors of L3MBTL1. AlphaScreen L3MBTL1–H3K9me1 peptide binding. Potency, µM (doses to about 57.1 µM), hits mostly inhibitors. 230,000 compounds, 0.66% hits. AID 485360, 2010; note: nearly all actives have a fitted effect of over 60% in size
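Read-out is AlphaScreen signal from streptavidin donor and nickel chelate acceptor beads (10 ug/mL final each) bridging L3MBTL1 (50 nM) and biotinylated K9-monomethylated H3(1-15) peptide (75 nM), after 30 min compound exposure at room temperature.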
HP1b chromo inh = HTS for Inhibitors of HP1-beta Chromodomain Interactions with Methylated Histone Tails; AID 540317, 2011; Potency, µM (doses to about 114 µM), usual class: inhibitors; 390,000 compounds, 0.56% hits; AlphaScreen HP1-beta / biotin-H3K9me3 peptide binding; note: nearly all actives have a fitted effect of over 70% in size
Target sequence (P83916 whole entry, looked up): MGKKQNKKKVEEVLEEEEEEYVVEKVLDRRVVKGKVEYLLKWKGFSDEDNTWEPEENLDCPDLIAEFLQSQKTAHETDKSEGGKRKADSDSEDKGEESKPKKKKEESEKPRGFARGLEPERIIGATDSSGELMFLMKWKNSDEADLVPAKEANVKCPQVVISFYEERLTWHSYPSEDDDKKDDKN
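HP1-beta protein (50 nM final) preincubated 30 min at room temperature with biotinylated H3(1-18)K9me3 peptide (50 nM) in PBS pH 7.4, 0.01% Tween-20, then compound added for 30 min. AlphaScreen streptavidin donor/nickel chelate acceptor beads (10 ug/mL final), 30 min dark, luminescence read.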
G9a inh = qHTS Assay for Inhibitors of Histone Lysine Methyltransferase G9a. Histone-lysine N-methyltransferase EHMT2 (Homo sapiens), Q96KQ7. G9a H3K9 monomethylation, AlphaScreen, 2 h. Potency, µM (doses to about 102 µM), usual class: inhibitors. 350,000 compounds, 8.8% hits; note: nearly all actives have a fitted effect of over 75% in size
Target sequence (Q96KQ7 913-1193 limits assumed): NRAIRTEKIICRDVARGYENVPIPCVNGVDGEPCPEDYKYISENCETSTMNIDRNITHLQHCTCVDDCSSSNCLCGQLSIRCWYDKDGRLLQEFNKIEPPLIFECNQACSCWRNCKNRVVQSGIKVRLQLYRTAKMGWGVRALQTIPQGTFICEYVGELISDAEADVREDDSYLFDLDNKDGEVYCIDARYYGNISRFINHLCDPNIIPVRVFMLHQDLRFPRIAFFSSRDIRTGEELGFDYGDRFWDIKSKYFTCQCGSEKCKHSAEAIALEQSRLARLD
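AlphaScreen detection with an anti-monomethyl H3K9 antibody quantified product after a 2 h room-temperature reaction containing 500 nM biotinylated H3K9 peptide, 20 µM SAM and 20 nM enzyme, which had been preincubated 15 min with compound.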
Hits are given with their value; i = inactive; ? = inconclusive; nt = no result shown; ! = not active in a repeat; [ ] = another dose, or the depositor's remark. Calls come from the whole dose curve; as a rule, active = well fitted curve in the direction sought with a large enough effect; inconclusive = small, poorly fitted or top-dose-only effect, or another doubt; inactive = no such curve, though single readings can be large; an effect the other way counts as inactive or inconclusive.

SMILES	GLS inh	BAZ2B inh	JMJD2A Tudor inh	L3MBTL1 block	HP1b chromo inh	G9a inh
O=C(CCc1nc2ccccc2s1)Nc1cccnc1	i	?	i	i	i	40µM
O=C(CCn1c2c(c3ccccc31)CCCC2)NNC(=O)c1ccccc1[N+](=O)[O-]	i	i	i	i	i	i
CCSCc1nc2ccccn2c1Br	i	?	i	i	i	13µM
N#Cc1c(-c2ccccc2)nc(SCC(=O)Nc2nnc(C(F)(F)F)s2)[nH]c1=O	i	i	i	i	i	50.1µM
O=C(NCc1ccccn1)c1cc(-c2ccccc2)nc2ccccc12	i	i	i	i	i	i
CC(=O)c1sc(NCc2ccccc2)nc1C	i	?	i	nt	i	71µM
Cc1ccc(NC(=O)CCC(=O)NNC(=O)c2ccccc2[N+](=O)[O-])c(C)c1	i	i	i	i	i	50µM
Cc1cc(C)c(/C=N/NC(=O)c2nnn(-c3nonc3N)c2CN2CCC(C)CC2)c(C)c1	i	i	i	nt	i	?
Cn1c(-c2ccc3c(c2)OCO3)cnc1NC(=O)CCC(=O)NCCc1ccccc1	i	?	56.2µM	i	i	i
Cc1ccc(CN(C)C(=O)C2CCCN2C(=O)c2cccs2)o1 (stereo not given)	i	i	i	i	i	45µM
O=C1NN(c2cccc(Br)c2)C(=O)/C1=C\c1ccc(O)cc1	i	i	i	nt	i	3.55µM
CC(=O)N1N=C(c2ccc3ccccc3c2)OC1(C)C	i	i	i	i	i	i
COc1ccc(-n2c(Cc3cccn3C)nnc2SCC(=O)Nc2ccc3c(c2)OCCO3)cc1	i	?	i	nt	i	50.1µM
CNC1=CN=C(c2ccccc2)c2cc(Cl)ccc2N1	nt	nt	nt	nt	nt	i
COCCSc1nnc(NC(=O)C2CC(=O)N(c3ccc(C)cc3)C2)s1 (stereo not given)	i	i	i	i	i	nt
Cc1ccc(NC(=O)N2CCC(NC(=O)c3ccco3)CC2)cc1	i	i	i	nt	i	i
Cc1cc(C)c2nc3nc(C)c(C)cc3c(N)c2c1	i	i	i	i	i	50µM
CC(=O)Nc1ccc2c(c1)C(C)(C)C(C)N2C (stereo not given)	i	?	i	nt	i	18µM
O=C(NC(=S)N1CCCc2ccccc21)c1ccccc1	i	?	?	i	i	i[0.501 µM]
CCOC(=O)c1c(Oc2ccc(C(C)=O)cc2)nnc(-c2ccccc2)c1-c1ccccc1	i	i	i	nt	i	i
CN1CC2(Cc3cc([N+](=O)[O-])ccc31)C(=O)OC(C)(C)OC2=O	nt	nt	i	nt	i	nt
c1ccc2cc(-c3cc4ccccn4c3)ccc2c1	i	?	?	nt	i	35µM
COc1ccc(N=NC2C(=O)N(c3ccccc3)N=C2C)cc1 (stereo not given)	i	1.58µM	7.94µM	nt	7.08µM	?
CCOc1ccc(N2CC(C(=O)Nc3nnc(SCCOC)s3)CC2=O)cc1 (stereo not given)	i	i	i	nt	i	70.8µM
COc1ccccc1N1CCN(/N=C\c2ccc(C)o2)CC1	i	i	i	i	?	?
SMILES	GLS inh	BAZ2B inh	JMJD2A Tudor inh	L3MBTL1 block	HP1b chromo inh	G9a inh
CCCCNc1cc(=O)oc2ccccc12	i	i	i	i	i	i[12.7 µM]
CCC(c1nnnn1CCOC)N1CCN(c2nc3ccccc3s2)CC1 (stereo not given)	i	i	i	i	i	?
CCOc1cc(/C=N/NS(=O)(=O)c2ccccc2)ccc1OS(=O)(=O)c1ccc(C)cc1	i	i	i	nt	i	11µM
O=C(Nc1nc2c(s1)CN(Cc1ccccc1)CC2)C1CCC1	i	?	i	i	i	45µM
COc1ccc(C(=O)/C(Br)=C/C(=O)O)cc1	i	nt	nt	nt	nt	?
CCOc1ccc(OCC)c(NC(=O)c2csc3c2CCCC3)c1	i	i	i	nt	i	i
CCCCc1cc(=O)oc2c(C)c(OCC(=O)NCC3CCC(C(=O)O)CC3)ccc12 (stereo not given)	i	i	i	i	i	79.4µM
CCN(C(=O)CSc1nc2ccccc2n1C)C1CCS(=O)(=O)C1 (stereo not given)	i	i	i	i	i	i[12.7 µM]
CCN(CCCNC(=O)c1[nH]c(C)c(C(C)=O)c1C)c1ccccc1	i	50.1µM	?	i	i	14.1µM
Cc1cc(C)nc(SCC(=O)c2ccc(O)cc2O)n1	i	i	i	nt	i	39.8µM
Cc1nc(-c2cccc(NC(=O)c3ccc(Cl)c(S(=O)(=O)N4CCCC4)c3)c2)cs1	i	nt	nt	nt	nt	nt
CCOc1ccc(N2CC(C(=O)OCC(=O)c3ccc(OC)cc3)CC2=O)cc1 (stereo not given)	i	i	56µM	nt	i	i
COc1ccc(OCC(=O)NC(=S)NNC(=O)COc2ccc(Br)cc2Cl)cc1	i	i	8.9µM	i	?	1.6µM
COc1ccc(Br)cc1CNC(=O)c1cc2n(n1)CCCN(Cc1ccc(C)cc1)C2=O	i	i	i	nt	i	i[12.7 µM]
O=C(CSc1ncccn1)N1CCc2ccccc2C1	i	i	i	i	i	i
O=C(CCCn1c2ccccc2c(=O)c2ccccc21)Nc1ccc(F)cc1Cl	i	i	i	nt	i	i
Cc1ccc(CN(Cc2ccccc2)C(=S)NCC(=O)NCc2cccnc2)o1	i	i	?	i	i	28µM
CCc1ccccc1N(CC(=O)O)S(C)(=O)=O	i	?	i	i[11.4 µM]	i	i
Cc1nn(C(=O)c2ccc(Cl)cc2)c(C)c1Sc1ccc(Cl)cc1	i	i	i	nt	i	i
CCOC(=O)c1c(NS(=O)(=O)c2cccc(OC)c2)sc2c1CCC2	i	i	?	?	i	?
O=C(c1ccc(Cn2c(=S)[nH]c3ccc(N4CCOCC4)cc3c2=O)cc1)N1CCC(N2CCCCC2)CC1	i	i	i	i	i	40µM
CCCOc1ccc(NCC(=O)Nc2ccc(C)cc2C)cc1	i	?	?	i	i	8.9µM
Cc1cc(O)c2c(c1O)C(=O)c1c(O)cc(C)c(O)c1C2=O	nt	nt	nt	nt	nt	i[2.33 µM]
CCN(Cc1nc(-c2ccc(OC)c(OC)c2)no1)S(=O)(=O)c1ccc(OC)cc1	i	i	i	nt	i	i
COc1ccc(C(=O)N2CCN(c3ccc(NC(=O)Cc4ccccc4)cc3)CC2)cc1	i	i	i	nt	i	nt
